# Values joined by “and” are separate entries in the source; they are usually repeats but may differ in a detail not shown here. Equal values may be shown once. In all, about 310,000 compounds went through this assay and about 11,000 (3.5%) were called active. Roughly 4% stayed inconclusive and do not appear here. The entries come from a sample that favours actives as a whole. Values without a mark were called inactive. Calls come from the whole dose curve; as a rule, active = well fitted inhibition curve with a large enough effect; inconclusive = small, poorly fitted or top-dose-only effect, or another doubt; inactive = no such curve, though single readings can be large or run the other way.
# Target: 4'-phosphopantetheinyl transferase ffp (Bacillus subtilis) (UniProt Q9F4F7)
# Assay: qHTS Assay for Inhibitors of Bacillus subtilis Sfp phosphopantetheinyl transferase (PPTase);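 note: the enzyme is Sfp with the accession as filed and its product quenches rhodamine fluorescence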;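 for largest response in the series, negative = inhibition: 0% = enzyme reaction without inhibitor and -100% = no enzyme wells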
# Conditions: Biochemical Sfp PPTase activity
# Procedure, shortened: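 Fluorescence-quenching assay: 15 nM Sfp-PPTase preincubated 15 min at room temperature with compound, then 5 uM rhodamine-CoA and 12.5 uM BHQ-2-labelled YbbR peptide added. Fluorescence (ex 525/em 598 nm) read at start and after 30 min; difference gives rate.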
# Potency is the fitted concentration of half-maximal effect.
SMILES,"largest response in the series, negative = inhibition",Potency
O=C(Oc1ccc(F)cc1)N1CCOCC1,11.2%,–
O=C1[C@H]2[C@H]3[C@H](O)[C@H](O)C/C(=N/OCc4ccccc4)[C@H]3CC[C@@H]2C(=O)N1Cc1ccccc1,-7.38%,–
COc1ccc(CNC(=O)C2CCN(C(=O)c3ccco3)CC2)cc1,5.46%,–
O=C(Cn1cnc2ccccc21)N/N=C/c1ccco1,15.1%,–
O=C(O)CCCn1cc(NC(=O)COc2cccc(Cl)c2)cn1,12.9%,–
N#CCc1ccc(NC(=O)c2ccccc2C(=O)Nc2ccc(CC#N)cc2)cc1,5.96%,–
Cc1cccnc1NC(=O)CSc1nnc(COc2ccc(C(C)C)cc2)n1C,-2.86%,–
O=C(CCC1CCCC1)N=C1SC2CS(=O)(=O)CC2N1Cc1ccccc1 (stereo unspecified),11.9%,–
O=C(Nc1ccc(O)cc1)c1ccccc1O,-1.36%,–
COC(=O)C(C(=O)OC)C1c2ccccc2C=C(C2CC2)N1C(=O)OC (stereo unspecified),22.5% and 27.4%,–
N#Cc1nc(-c2ccc(OCc3ccccc3)cc2)oc1NCCCN1CCOCC1,–,44.7 µM (active)
CCOC(=O)c1cccc(NS(=O)(=O)c2c(C(=O)N3CCCCCC3)c(C)n(C)c2C)c1,2.36%,–
Cc1cc(C(F)(F)F)nn1-c1nc(-c2ccco2)cc(C(F)(F)F)n1,11.9%,–
Cc1ccc(Cc2cnc(NC(=O)/C(C#N)=C/c3ccc(-c4cccc([N+](=O)[O-])c4)o3)s2)cc1,3.34%,–
CC(C)[C@H](NC(=O)N1CCn2c1nc1ccccc12)C(=O)NCc1ccc2c(c1)OCO2,20.1%,–
COc1cc(OC)c(OC)cc1CN1CCN(C(=O)c2cccc3ccccc23)CC1,-29.2%,–
COc1cccc(N(CC(=O)NC2CCCC2)C(=O)CCCC(=O)Nc2ccccn2)c1,7.32%,–
COc1ccc(C2=NS(=O)(=O)N(C)C(C(=O)N3CCCCC3)=C2)cc1,1.59%,–
S=C(NCc1ccc2c(c1)OCO2)NCc1ccco1,–,39.8 µM (active)
c1ccc(NCc2cccc3ccccc23)nc1,-7.37%,–
C=CCc1ccccc1OCC(O)CN1CCN(CCO)CC1 (stereo unspecified),5.68%,–
Nc1nc(NCc2ccccc2)n(-c2ccccc2)n1,16.4%,–
COC(=O)C1=CN(c2ccc(F)c(F)c2)C=C(C(=O)OC)C1c1ccc([N+](=O)[O-])cc1,-0.236%,–

SMILES,"largest response in the series, negative = inhibition",Potency
COc1ccc(CCN2CC(C(=O)NCCN3CCNC3=O)CCC2=O)cc1 (stereo unspecified),19%,–
CN(C)c1nc(NN)nc(Nc2ccc(F)cc2)n1,-5.52%,–
O=C(N/N=C/C=C/c1ccco1)c1cccs1,–,10 µM (active)
Cc1ccc(C(=O)NCCc2nnc(SCC(=O)Nc3cccc(C(=O)O)c3)n2C)cc1,10.4%,–
CCn1c(SCC(=O)c2ccc3ccccc3c2)nnc1-c1cccs1,-21.9%,–
S=c1[nH]nc(-c2ccco2)n1/N=C/c1ccc(Br)s1,-25.9%,–
CSCCC(NS(=O)(=O)c1ccc(C)cc1)C(=O)NCCc1c[nH]c2ccccc12 (stereo unspecified),6.95%,–
CSc1ccccc1NC(=O)c1cc(C2CC2)on1,–,17.8 µM (active)
COc1ccc(CS(=O)/C(Cl)=C(/Cl)C(=O)Nc2ccc(OC)nc2)cc1 (stereo unspecified),–,14.1 µM (active)
NC(N)=N/N=C/c1ccc(OCc2ccc(Cl)cc2Cl)cc1,–,31.6 µM (active)
CCOc1ccc(S(=O)(=O)NCC2CCCO2)cc1 (stereo unspecified),12.6%,–
Cc1ccc2nc3c(cc(C(=O)NCCc4ccccc4)c(=N)n3CC3CCCO3)c(=O)n2c1 (stereo unspecified),21.3%,–
O=c1[nH]c(-c2ccccc2)c(-c2ccccc2)[nH]1,2.86%,–
Cc1ccc(/C([O-])=C(/C(=S)NCc2ccco2)[n+]2ccccc2)cc1[N+](=O)[O-],–,25.1 µM (active)
C=C(C(C)=O)C(O)c1ccc([N+](=O)[O-])cc1 (stereo unspecified),-25.7%,–
S=C(NCc1ccco1)Nc1ccc2c(c1)OCCO2,–,28.2 µM (active)
COCCCNC(=O)[C@H]1N2C(=O)c3ccccc3C2SC1(C)C (stereo partly specified),–,56.2 µM (active)
COc1ccc2[nH]c(=O)c(CN(Cc3nnnn3CCc3ccccc3)CC3CCCO3)cc2c1 (stereo unspecified),0.899%,–
C=CCOc1ccc(/C=C2\SC(=S)N(CCC(=O)O)C2=O)cc1,6.13%,–
O=C1NC(c2ccncc2)Nc2sc3c(c21)CCCC3 (stereo unspecified),–,35.5 µM (active)
Cc1cc(C)n(-c2ccc(Cl)c(C(=O)O)n2)n1,-14.9%,–
Cc1nc2nc(SCC(=O)NCc3ccco3)nn2c(C)c1Cc1ccccc1,–,50.1 µM (active)
Cc1ccccc1NC(=O)CSc1nc2ccc(Nc3nc(N4CCOCC4)nc(N4CCOCC4)n3)cc2s1,-16.9%,–

SMILES,"largest response in the series, negative = inhibition",Potency
C/C(=C\c1ccccc1)C1NC(=O)c2c(sc3c2CCCC3)N1 (stereo unspecified),-9.45%,–
COc1ccccc1NC(=O)CSc1nnc(CNC(=O)c2ccccc2F)o1,15.2%,–
CCOc1cc(C)ccc1OCc1nnc(SCC(=O)Nc2cccc(C(=O)O)c2)n1-c1ccccc1,22.3%,–
CC1=NOC(=O)/C1=C\c1ccccc1,-4.08%,–
CN1CCN(c2ccccc2NC(=O)COc2ccc(C3CCCCC3)cc2)CC1,-19.2%,–
CC(=O)Nc1ccc(S(=O)(=O)N2CCC(C(=O)N[C@@H](Cc3ccccc3)C(=O)O)CC2)cc1,27.7%,–
CC(C)Cn1c(=O)c2ccccc2n2c(CCC(=O)NCc3ccccn3)nnc12,15.4%,–
O=C1c2ccccc2C(=O)N1c1cccc2ccccc12,4.99%,–
N#Cc1c(C(F)(F)F)cc(-c2ccc(Cl)cc2)nc1SCC(=O)O,7.84%,–
CCC(C)(C)NC(=O)C1c2ccccc2Oc2ccccc21,14.9%,–
COc1ccc(N(Cc2cc3ccc(C)cc3[nH]c2=O)S(=O)(=O)c2ccccc2)cc1,6.39%,–
CCC(c1nnnn1Cc1ccco1)N(Cc1cc2cc(OC)ccc2[nH]c1=O)C1CCCCC1 (stereo unspecified),–,3.55 µM (active)
COc1c(O)cc2oc(-c3ccc(O)c(O)c3)cc(=O)c2c1O,–,50.1 µM (active)
CC(=O)c1cccc(NC(=O)COc2ccc(S(=O)(=O)N3CCOCC3)cc2)c1,14.4%,–
O=C(N/N=C/c1ccco1)c1ccc(C(=O)N/N=C/c2ccco2)o1,22%,–
CCC(NC(=O)c1ccccc1NC(=O)c1ccccc1)C(=O)NNC(=O)CSc1nc2ccccc2o1 (stereo unspecified),-1.67%,–
CC(C)(C)C(=O)/C(C#N)=C/c1ccc(O)cc1,8.9%,–
CC1CCCN(CCOCCOc2ccccc2-c2ccccc2)C1 (stereo unspecified),-31.6%,–
c1ccc2cc3c(NCCN4CCOCC4)ccnc3cc2c1,-20.1%,–
CC(=O)Nc1c2c(nn1-c1ccc(C)cc1C)CS(=O)C2 (stereo unspecified),9.45%,–
N#Cc1ccc(/C=C2\CCn3c2nc2cc(C(=O)O)ccc2c3=O)cc1,31.1%,–
O=C(NCc1ccco1)c1cccn2c(=O)c3c4c(sc3nc12)CCCC4,–,44.7 µM (active)
COc1cc(NC(=S)N2CCCC(C)C2)cc(OC)c1OC (stereo unspecified),–,20 µM (active)

SMILES,"largest response in the series, negative = inhibition",Potency
O=C(CSc1ccc(-c2ccco2)nn1)NCc1ccc2c(c1)OCO2,–,50.1 µM (active)
C=CCN1CCN(C(=O)CCCc2ccccc2)CC1,13.4%,–
CC(Nc1nc(C(F)(F)F)nc2ccccc12)c1cccs1 (stereo unspecified),2.55%,–
Cc1noc(C)c1-c1cc(NCc2cccnc2)ncn1,-20.7%,–
CN(C)CCN(Cc1ccccc1)S(=O)(=O)c1csc(C(N)=O)c1,4.81%,–
C[C@]12CC[C@@H]3c4ccc(O)cc4C[C@@H](CCCCCCCCCS(=O)CCCC(F)(F)C(F)(F)F)C3[C@@H]1CC[C@@H]2O (stereo partly specified),-0.311%,–
O=C(O)c1c(NC(=O)N2CCCC2)sc2c1CCCC2,-9.57%,–
COc1ccc(CCNC(=O)c2cnc(Cl)c(Cl)c2)cc1,9%,–
Cc1cc(C)cc(OCC(=O)NC(C)c2ccccc2)c1 (stereo unspecified),-3.71%,–
N#Cc1ccccc1CN1C(=O)S/C(=C/c2cccn2-c2cccc(C(=O)O)c2)C1=O,-18.1%,–
COc1ccc(CCN2C(=O)CC(N3CCC(C(N)=O)CC3)C2=O)cc1OC (stereo unspecified),–,50.1 µM (active)
CCOC(=O)C1=C(CN2CCc3ccccc32)NC(=O)NC1c1ccc(Cl)cc1 (stereo unspecified),-11.6%,–
COc1cc(/C=N/N2CCN(c3ccccc3)CC2)ccc1OC(C)=O,16.9%,–
O/N=C(\C[n+]1ccccc1)c1ccc(Br)cc1,-2.63%,–
Cc1cc(C(=O)N/N=C/c2ccc(N3CCOCC3)cc2)c(C)o1,16%,–
CCc1c(C)nc(N)n2c(SCC(=O)NC3CCCCC3)nnc12,11.3%,–
Cc1ccsc1-c1cc(C(=O)O)c2c(ccc3ccccc32)n1,5.93%,–
Cc1ccc(C(=O)CSc2nnc(Cn3nnc4ccccc43)n2C)cc1,4%,–
Cc1ccc(Cc2nc(-c3cccc(C)c3)no2)cc1,12.9%,–
S=C(NCCc1ccccc1)Nc1ccccc1,-0.65%,–
O=[N+]([O-])c1ccc(N=Cc2c(O)ccc3ccccc23)cc1,-6.3%,–
Cn1c(N)c(C(=O)COC(=O)c2cc(C(F)(F)F)nc3c(C(F)(F)F)cccc23)c(=O)n(C)c1=O,13.8%,–

# From PubChem BioAssay AID1490 (National Center for Advancing Translational Sciences (NCATS), 2009)
